Here are results for 39 molecules from PubChem BioAssay (EPA / NIEHS).

Where “and” joins values, the source holds several entries; their conditions need not be identical. Equal values may be shown once. Records with an inconclusive call do not appear. More than one record can exist for a structure, and the calls need not agree. Calls of active or inactive are those of the source. How the source made its calls: active means hit-call score of the fitted dose curve at least 0.9, where 1 is the maximum; inconclusive means response in the unintended direction; inactive means score below 0.9.

The term AC50 denotes the concentration at which the activity in the assay is half-maximal.

Cellular tumor antigen p53 (Homo sapiens), sequence (P04637 whole entry, looked up, the tested form may be a part): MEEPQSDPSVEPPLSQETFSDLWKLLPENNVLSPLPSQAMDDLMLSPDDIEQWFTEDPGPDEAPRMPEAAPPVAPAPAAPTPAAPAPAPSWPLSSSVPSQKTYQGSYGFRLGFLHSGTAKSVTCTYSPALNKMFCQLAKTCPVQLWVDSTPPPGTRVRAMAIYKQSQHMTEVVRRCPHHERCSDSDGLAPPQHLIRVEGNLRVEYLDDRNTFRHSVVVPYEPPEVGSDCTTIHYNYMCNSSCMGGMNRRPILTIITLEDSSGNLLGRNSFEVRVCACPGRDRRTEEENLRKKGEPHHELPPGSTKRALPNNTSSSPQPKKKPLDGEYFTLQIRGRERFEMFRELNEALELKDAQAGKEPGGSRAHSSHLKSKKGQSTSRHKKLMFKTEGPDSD

This experiment addresses Cellular tumor antigen p53 (Homo sapiens) (UniProt P04637). Nature of the experiment: TOX21_p53_BLA_p3_ratio: Tox21 HCT-116 p53 Agonism Beta-lactamase Assay, Ratio, Phase 3 (AID 2283596). The text has this: TOX21_p53_BLA_p3 is a cell-based, single-readout assay that uses HCT116, a human intestinal cell line, […] in a 1536-well plate.TOX21_p53_BLA_p3_ratio is an assay readout measuring reporter gene via receptor activity and designed using inducible reporter (beta lactamase induction) detected with GAL4 b-lactamase reporter gene. The signal is derived from the ratio of cleaved (ch2) to uncleaved (ch1) reporter gene substrate used as the measure of target activity.Data from the assay component TOX21_p53_BLA_p3_ratio was analyzed into 1 assay endpoint. This assay endpoint, TOX21_p53_BLA_p3_ratio, was analyzed in the positive analysis fitting direction relative to DMSO as the negative control and baseline of activity. Using a type of inducible reporter, gain-of-signal activity can be used to understand changes in the reporter gene as they relate to the gene TP53. Furthermore, this assay endpoint can be referred to as a primary readout, because this assay has produced multiple assay endpoints where this ratio serves a reporter gene function to understand target activity. To generalize the intended target to other relatable targets, this assay endpoint is annotated to the DNA binding intended target family, where the subfamily is tumor suppressor.
Thawing Method: Place 14 mL of pre-warmed thaw medium into a 15 mL of conical tub. Remove the vial of cells to be thawed from liquid nitrogen and thaw rapidly by placing at 37C in a water bath with gentle agitation for 1-2 minutes. Decontaminate the vial by wiping with 70% ethanol before opening in a biological safety cabinet. Transfer the vial contents drop-wise into 14 mL of thaw medium in a sterile 15-mL conical tub. Centrifuge cells at 900 rpm for 4 minutes and resuspend in thaw medium. Transfer contents to the T75 tissue culture flask containing Thaw Medium and place flask in a humidified 37C/5% CO2 incubator. Switch to growth medium at first passage.Propagation Method: Aspirate medium, rinse once in DPBS, add 0.25% Trypsin/EDTA and swirl to coat the cell evenly. Add an equal volume of Growth Medium to inactivate Trypsin after 2-3 minutes incubation at 37C. Centrifuge cells at 900 rpm for 4 minutes and resuspend in growth medium. Cell should be passage or fed at least twice a week.Assay Protocol: Harvest cells from culture in growth medium and resuspend in assay medium. 2.2 Dispense 4000 cells/5 uL/well into 1536-well black/clear bottom plates using a Multidrop dispenser. After the cells were incubated at 37C for 5 hours, 23 nL of compounds dissolved in DMSO were transferred to the assay plate by a PinTool resulting in a 217-fold dilution. Incubate the plates for 16 hours at 37C, 5% CO2. Add 1 uL of 6X LiveBLAzer FRET B/G (CCF4-AM) Substrate Mixture to each well using a BioRAPTR dispenser and incubate the plates at room temperature for 2 hours. Measure fluorescence intensity at 460 and 530 nm emission and 405 nm excitation by an Envision detector. Data is expressed as the ratio of 460nm/530nm emissions. Add 4 uL of Cell-titer Glo to each well using BioRAPTR and incubate the plates at room temperature for 2 hours. Measure fluorescence intensity by a VewLux plate reader.
Turning to `C=CCC1(C(C)CCC)C(=O)N=C(S)NC1=O` (stereo not given), the result was inactive.
In the case of `CC[C@@H](CO)NC(=O)[C@@H]1C=C2c3cccc4c3c(cn4C)C[C@H]2N(C)C1`, the result was inactive.
For the molecule `O=C(O)CCCc1ccc(N(CCCl)CCCl)cc1`, the AC50 was 43.5 µM (active) and 42.8 µM (active) and 23 µM (active).
As for `O=c1c2ccccc2[se]n1-c1ccccc1`, the result was inactive.
`CNC(=O)Oc1ccccc1C(=O)Nc1ccccc1`: the outcome was inactive.
As to `O=Cc1ccccc1`, the outcome was inactive.
Turning to `CCCCCCCCCCCC#N`, the result was inactive.
Turning to `O=C(CCN1CC1)OCC(CO)(COC(=O)CCN1CC1)COC(=O)CCN1CC1`, the result was inactive.
On the same count and under the same terms, the same measure for `C=C1CC[C@@]2(O)[C@H]3Cc4ccc(O)c5c4[C@@]2(CCN3CC2CC2)[C@H]1O5`: “inactive”; for `Cc1cccc2sc3nncn3c12`: “inactive”.
For the molecule `CCOP(=S)(OCC)Oc1cc(Cl)c(Br)cc1Cl`, the outcome was inactive.
For the molecule `CC[C@H](OC(C)=O)C(C[C@H](C)NC)(c1ccccc1)c1ccccc1`, the result was inactive.
On the same count and under the same terms, the same measure for `O=C(O)COc1ccccc1`: “inactive”.
With `COP(=O)(OC)OC(=CCl)c1cc(Cl)c(Cl)cc1Cl`, the outcome was inactive.
`CCCCC#N`: the outcome was inactive.
`Oc1ccc(Cl)c(Cl)c1`: the result was inactive.
Take `O=C(Cl)C(Cl)(Cl)Cl`: the outcome was inactive.
In the case of `Cc1ccc(OP(=O)(Oc2ccc(C)cc2)Oc2ccc(C)cc2)cc1` (tested in a mixture with another compound), the result was inactive.
As for `CCCC(C)(COC(N)=O)COC(=O)NC1CC1` (stereo not given), the outcome was inactive.
For the molecule `CCOP(=S)(OCC)Oc1cnc2ccccc2n1`, the outcome was inactive.
As for `COC(C)(C)CCC[C@H](C)C/C=C/C(C)=C/C(=O)OC(C)C`, the result was inactive.
Take `CNC1(c2ccccc2Cl)CCCCC1=O` (stereo not given): the result was inactive.
On to `CC[n+]1c(-c2ccccc2)c2cc(N)ccc2c2ccc(N)cc21`, for which the AC50 is 3.51 µM (active) and 14.1 µM (active) and 6.74 µM (active).
For the molecule `Clc1ccc(C(Cl)(Cl)Cl)c(Cl)c1`, the outcome was inactive.
Regarding `CN1C[C@H](C(=O)N[C@]2(C)O[C@@]3(O)[C@@H]4CCCN4C(=O)[C@H](Cc4ccccc4)N3C2=O)C=C2c3cccc4[nH]cc(c34)C[C@H]21`, the outcome was inactive.
On the same count and under the same terms, next, `O=C(NC(=O)c1ccccc1Cl)Nc1ccc(OC(F)(F)F)cc1`: “inactive”.
In the case of `c1csc(C2(N3CCCCC3)CCCCC2)c1`, the result was inactive.
For the molecule `N[C@@H](Cc1ccc(N(CCCl)CCCl)cc1)C(=O)O`, the half-maximal activity concentration (AC50) is 20.2 µM (active) and 24.6 µM (active).
Consider `CN1c2ccccc2C(NCCCCCCC(=O)O)c2ccc(Cl)cc2S1(=O)=O` (stereo not given), for which the outcome was inactive.
With `[S]=[Sb](=[S])[S][Sb](=[S])=[S]`, the result was inactive.
On the same count and under the same terms, next, `Cn1c(N)nc2c3cccnc3ccc21`: “inactive”; `CNC(=O)Oc1cc(C)cc(C(C)C)c1`: “inactive”.
In the case of `O=[N+]([O-])c1cccc2cccnc12`, the outcome was inactive.
Still for that read-out and setting: the same measure for `CC(C)CCON=O`: “inactive”.
Consider `O=C1C=CC(=O)C=C1`, for which the result was inactive and the AC50 is 71.3 µM (active).
On to `C[C@]12C/C(=C/O)C(=O)C[C@@H]1CC[C@@H]1[C@@H]2CC[C@@]2(C)[C@H]1CC[C@]2(C)O`, for which the result was inactive.
Still for that read-out and setting: next, `CCC(=O)O[C@H]1[C@@H](N2CCCCC2)C[C@H]2[C@@H]3CC[C@H]4C[C@H](OC(C)=O)[C@@H](N5CCCCC5)C[C@]4(C)[C@H]3CC[C@@]21C`: “inactive”; `CC(C)CCCCCCCOP(=O)(Oc1ccccc1)Oc1ccccc1`: “inactive”.
With `CC1CN1` (stereo not given), the result was inactive.
